Laboratory results as given in the supplement of paper PMC11732987, “Enantioselective OTUD7B fragment discovery through chemoproteomics screening and high-throughput optimisation” (Communications Chemistry, 2025).

How the values were obtained:
Experiment in all cases: log2 ratio of Biotin-Ahx-Ub-VS probe labelling (fragment/DMSO); higher = less target engagement (more negative = stronger competition), active = hit call of the paper (q ≤ 0.05, log2 ratio ≤ -1)
Details in all cases: compound concentration: 200 uM; treatment time: 3 h
USP19 = target: T1, USP19 (UniProt O94966)
T1 sequence (whole entry): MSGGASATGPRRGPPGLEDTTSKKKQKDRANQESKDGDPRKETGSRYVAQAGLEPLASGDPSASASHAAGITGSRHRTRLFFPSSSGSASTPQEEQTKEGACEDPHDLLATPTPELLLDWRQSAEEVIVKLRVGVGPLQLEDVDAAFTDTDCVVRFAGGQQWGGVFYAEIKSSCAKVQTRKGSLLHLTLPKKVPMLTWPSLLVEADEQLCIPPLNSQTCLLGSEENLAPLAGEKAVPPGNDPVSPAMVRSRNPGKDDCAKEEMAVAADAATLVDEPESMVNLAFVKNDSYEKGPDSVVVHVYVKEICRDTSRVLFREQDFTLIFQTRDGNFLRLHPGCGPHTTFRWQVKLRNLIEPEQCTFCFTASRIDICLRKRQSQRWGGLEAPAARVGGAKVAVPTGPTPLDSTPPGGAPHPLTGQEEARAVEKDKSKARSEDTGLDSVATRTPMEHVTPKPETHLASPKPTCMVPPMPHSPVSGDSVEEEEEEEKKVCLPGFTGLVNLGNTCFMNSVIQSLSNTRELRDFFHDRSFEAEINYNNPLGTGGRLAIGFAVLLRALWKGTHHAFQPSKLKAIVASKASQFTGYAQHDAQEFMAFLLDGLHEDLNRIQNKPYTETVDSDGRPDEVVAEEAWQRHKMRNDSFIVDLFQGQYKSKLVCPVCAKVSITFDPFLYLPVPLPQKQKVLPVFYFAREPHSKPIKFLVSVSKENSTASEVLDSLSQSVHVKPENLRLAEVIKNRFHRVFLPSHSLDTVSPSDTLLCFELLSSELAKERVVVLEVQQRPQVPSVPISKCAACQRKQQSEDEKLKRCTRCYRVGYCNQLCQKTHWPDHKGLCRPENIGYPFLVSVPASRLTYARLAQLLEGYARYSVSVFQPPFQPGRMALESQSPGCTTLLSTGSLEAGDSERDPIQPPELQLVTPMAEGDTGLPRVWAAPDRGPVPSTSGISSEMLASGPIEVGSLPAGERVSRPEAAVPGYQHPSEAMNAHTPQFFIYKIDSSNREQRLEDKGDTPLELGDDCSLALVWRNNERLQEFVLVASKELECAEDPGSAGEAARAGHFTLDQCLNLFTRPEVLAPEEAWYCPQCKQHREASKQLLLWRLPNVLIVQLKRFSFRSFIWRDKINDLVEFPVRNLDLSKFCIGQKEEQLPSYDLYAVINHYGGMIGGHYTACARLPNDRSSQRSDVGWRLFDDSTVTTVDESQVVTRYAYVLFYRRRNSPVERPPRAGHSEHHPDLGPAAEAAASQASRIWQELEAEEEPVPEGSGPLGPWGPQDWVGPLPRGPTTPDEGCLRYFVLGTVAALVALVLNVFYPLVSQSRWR
In short: (§1)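 Labelling with Biotin-Ahx-Ub-VS (0.5 µM final, 1 h) followed a 3 h triplicate treatment of HEK293T lysate (495 µg per sample, Tris/CHAPS/IGEPAL buffer with protease inhibitors) with fragment at 200 µM or vehicle. Labelled DUBs were NeutrAvidin-enriched, digested with LysC and trypsin, and run by diaPASEF LC-MS/MS. The values, average log2 fragment/vehicle ratios by unpaired t-test, come from global-median-normalised Spectronaut label-free quantities. Proteins with ≥2 unique peptides were used.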

USP22 = target: T2, USP22 (UniProt Q9UPT9)
T2 sequence (whole entry): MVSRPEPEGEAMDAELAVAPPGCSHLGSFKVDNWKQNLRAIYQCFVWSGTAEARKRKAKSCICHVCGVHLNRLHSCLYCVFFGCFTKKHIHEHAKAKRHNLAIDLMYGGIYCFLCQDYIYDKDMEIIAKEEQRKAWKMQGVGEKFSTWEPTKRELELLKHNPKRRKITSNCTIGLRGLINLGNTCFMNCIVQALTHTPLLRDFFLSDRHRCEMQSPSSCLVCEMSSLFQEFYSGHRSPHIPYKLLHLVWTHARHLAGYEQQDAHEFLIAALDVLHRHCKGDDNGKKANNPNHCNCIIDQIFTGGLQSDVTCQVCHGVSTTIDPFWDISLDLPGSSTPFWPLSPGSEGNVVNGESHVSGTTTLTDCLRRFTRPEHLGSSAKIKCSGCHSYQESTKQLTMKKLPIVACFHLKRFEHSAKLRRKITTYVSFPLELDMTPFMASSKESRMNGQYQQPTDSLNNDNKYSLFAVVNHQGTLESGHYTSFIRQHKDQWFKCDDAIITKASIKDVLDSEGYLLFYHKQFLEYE
In short: as §1

USP24 = USP24 (UniProt Q9UPU5)
In short: as §1

USP25 = target: T3, USP25 (UniProt Q9UHP3)
T3 sequence (whole entry): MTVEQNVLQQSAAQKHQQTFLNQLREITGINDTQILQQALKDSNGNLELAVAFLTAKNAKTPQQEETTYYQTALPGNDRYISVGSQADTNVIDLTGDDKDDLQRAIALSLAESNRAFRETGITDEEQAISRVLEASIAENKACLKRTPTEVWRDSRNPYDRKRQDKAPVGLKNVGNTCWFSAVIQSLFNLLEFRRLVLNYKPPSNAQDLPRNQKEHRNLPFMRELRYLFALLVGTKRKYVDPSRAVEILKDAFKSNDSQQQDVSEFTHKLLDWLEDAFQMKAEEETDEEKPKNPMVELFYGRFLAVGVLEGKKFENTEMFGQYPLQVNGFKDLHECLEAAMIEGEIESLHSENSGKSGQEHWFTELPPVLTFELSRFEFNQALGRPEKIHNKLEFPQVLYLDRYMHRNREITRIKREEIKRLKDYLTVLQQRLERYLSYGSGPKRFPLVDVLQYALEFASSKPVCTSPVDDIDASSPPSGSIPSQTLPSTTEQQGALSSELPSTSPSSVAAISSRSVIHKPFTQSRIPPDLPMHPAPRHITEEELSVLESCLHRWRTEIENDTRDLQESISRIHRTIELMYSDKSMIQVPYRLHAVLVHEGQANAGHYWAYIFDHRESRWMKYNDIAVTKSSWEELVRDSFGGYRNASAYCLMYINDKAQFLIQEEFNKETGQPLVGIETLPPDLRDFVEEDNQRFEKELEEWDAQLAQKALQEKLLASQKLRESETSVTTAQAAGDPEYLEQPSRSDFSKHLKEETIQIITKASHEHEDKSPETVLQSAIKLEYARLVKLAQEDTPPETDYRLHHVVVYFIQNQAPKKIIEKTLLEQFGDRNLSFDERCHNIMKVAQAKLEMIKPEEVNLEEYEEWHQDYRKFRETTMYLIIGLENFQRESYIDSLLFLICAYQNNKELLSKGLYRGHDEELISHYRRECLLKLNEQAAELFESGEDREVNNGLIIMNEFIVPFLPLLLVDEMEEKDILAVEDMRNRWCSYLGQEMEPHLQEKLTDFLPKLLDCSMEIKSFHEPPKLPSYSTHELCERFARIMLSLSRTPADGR
In short: as §1

USP28 = target: T4, USP28 (UniProt Q96RU2)
T4 sequence (whole entry): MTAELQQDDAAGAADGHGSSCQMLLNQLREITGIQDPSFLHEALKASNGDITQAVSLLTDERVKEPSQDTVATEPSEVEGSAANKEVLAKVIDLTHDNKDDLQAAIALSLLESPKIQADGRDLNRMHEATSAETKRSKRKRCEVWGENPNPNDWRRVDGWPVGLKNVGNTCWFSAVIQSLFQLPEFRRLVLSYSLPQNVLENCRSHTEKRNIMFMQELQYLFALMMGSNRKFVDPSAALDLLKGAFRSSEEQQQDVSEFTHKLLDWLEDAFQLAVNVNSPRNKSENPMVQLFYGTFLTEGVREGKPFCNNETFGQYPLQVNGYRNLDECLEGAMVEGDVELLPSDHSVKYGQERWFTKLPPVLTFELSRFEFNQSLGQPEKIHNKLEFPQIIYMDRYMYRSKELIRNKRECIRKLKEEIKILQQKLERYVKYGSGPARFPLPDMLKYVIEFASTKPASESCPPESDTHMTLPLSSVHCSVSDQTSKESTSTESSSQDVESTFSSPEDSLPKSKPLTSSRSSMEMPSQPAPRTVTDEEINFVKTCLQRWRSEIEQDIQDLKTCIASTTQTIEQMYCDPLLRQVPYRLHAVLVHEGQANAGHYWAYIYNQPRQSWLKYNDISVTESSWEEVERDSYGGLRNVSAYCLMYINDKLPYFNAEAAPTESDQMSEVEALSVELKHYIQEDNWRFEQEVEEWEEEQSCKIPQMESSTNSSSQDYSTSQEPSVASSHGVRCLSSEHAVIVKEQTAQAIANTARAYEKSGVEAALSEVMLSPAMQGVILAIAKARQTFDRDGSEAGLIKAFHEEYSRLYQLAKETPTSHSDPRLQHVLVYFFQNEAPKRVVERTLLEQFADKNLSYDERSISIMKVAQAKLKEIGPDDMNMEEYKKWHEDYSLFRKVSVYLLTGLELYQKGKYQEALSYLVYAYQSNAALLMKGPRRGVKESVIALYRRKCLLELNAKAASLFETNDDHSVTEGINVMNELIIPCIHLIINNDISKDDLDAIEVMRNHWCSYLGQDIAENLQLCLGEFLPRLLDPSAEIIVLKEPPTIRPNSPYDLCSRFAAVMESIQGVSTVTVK
In short: as §1

Measured: log2 ratio of Biotin-Ahx-Ub-VS probe labelling

Sequence of USP24 (Q9UPU5 whole entry): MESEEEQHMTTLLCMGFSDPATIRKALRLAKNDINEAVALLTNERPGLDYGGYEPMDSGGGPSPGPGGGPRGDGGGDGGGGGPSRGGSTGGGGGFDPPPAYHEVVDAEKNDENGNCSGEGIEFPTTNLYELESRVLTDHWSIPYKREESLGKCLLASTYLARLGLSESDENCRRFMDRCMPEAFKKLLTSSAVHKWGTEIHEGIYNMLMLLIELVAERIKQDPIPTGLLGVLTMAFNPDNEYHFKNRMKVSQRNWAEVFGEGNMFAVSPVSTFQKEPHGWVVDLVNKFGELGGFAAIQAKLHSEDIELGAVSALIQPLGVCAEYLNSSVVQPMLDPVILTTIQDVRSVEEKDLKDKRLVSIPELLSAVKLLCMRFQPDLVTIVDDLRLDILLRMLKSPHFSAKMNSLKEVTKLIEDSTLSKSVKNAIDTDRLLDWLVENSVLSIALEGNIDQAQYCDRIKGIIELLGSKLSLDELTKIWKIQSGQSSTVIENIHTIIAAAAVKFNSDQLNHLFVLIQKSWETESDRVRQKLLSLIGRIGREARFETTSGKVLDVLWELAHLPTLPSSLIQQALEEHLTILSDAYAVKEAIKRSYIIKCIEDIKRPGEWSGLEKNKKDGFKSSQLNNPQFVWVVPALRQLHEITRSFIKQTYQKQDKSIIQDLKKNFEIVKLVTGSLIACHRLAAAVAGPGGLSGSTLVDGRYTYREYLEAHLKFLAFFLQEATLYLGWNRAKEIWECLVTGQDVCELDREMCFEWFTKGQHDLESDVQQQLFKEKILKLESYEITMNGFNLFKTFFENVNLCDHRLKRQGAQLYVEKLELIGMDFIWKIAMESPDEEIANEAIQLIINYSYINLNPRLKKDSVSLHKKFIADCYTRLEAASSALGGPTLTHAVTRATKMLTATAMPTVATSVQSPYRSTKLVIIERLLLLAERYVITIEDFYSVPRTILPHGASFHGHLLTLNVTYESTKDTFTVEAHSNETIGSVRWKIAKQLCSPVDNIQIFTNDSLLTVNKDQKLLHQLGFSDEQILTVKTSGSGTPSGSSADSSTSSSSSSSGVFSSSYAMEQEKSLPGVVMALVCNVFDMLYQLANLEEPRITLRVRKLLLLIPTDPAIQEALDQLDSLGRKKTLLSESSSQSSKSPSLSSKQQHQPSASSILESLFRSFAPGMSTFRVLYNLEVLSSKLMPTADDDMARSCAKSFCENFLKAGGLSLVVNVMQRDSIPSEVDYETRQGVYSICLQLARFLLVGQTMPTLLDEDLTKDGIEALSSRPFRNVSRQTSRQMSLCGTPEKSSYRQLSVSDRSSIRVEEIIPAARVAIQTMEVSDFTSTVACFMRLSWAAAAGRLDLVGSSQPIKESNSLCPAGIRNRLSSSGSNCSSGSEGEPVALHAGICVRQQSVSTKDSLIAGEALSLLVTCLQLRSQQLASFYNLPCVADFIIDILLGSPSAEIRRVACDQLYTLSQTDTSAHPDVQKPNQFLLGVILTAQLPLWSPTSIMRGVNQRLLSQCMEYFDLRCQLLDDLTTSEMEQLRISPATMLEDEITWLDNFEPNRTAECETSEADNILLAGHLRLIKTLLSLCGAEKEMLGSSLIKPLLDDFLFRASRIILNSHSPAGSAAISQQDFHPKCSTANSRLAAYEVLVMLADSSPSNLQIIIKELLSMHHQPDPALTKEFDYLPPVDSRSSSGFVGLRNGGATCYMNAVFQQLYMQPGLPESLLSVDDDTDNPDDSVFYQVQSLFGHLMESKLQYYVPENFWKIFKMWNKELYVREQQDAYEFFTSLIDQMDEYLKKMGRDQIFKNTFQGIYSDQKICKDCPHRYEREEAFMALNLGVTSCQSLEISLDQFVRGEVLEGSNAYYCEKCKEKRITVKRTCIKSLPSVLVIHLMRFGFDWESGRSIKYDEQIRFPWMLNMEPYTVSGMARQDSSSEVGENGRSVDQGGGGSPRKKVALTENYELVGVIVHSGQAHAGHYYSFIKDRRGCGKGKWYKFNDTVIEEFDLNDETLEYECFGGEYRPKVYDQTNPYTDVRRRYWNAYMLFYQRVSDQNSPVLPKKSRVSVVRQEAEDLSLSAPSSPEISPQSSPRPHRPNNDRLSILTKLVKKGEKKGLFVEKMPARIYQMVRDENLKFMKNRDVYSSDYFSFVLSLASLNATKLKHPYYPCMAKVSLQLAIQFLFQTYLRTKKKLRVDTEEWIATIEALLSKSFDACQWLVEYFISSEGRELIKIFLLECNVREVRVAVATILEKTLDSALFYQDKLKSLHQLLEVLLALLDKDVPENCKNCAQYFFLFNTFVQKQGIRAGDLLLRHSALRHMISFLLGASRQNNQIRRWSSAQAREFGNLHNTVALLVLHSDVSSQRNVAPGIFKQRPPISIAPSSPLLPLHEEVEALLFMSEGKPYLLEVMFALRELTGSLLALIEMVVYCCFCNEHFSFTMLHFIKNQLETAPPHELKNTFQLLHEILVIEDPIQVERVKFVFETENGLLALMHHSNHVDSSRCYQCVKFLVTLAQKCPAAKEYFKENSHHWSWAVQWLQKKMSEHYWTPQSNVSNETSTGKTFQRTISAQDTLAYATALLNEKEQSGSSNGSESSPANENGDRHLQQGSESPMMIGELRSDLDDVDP

O=C(CCl)NC1CCCCNC1=O (stereo not given)
inactive: USP19 -0.125 | USP22 -0.0454 | USP24 -0.299 | USP25 -0.212 | USP28 -0.482
